# From PubChem BioAssay
# Compounds with a hit are over-represented: about 3.3% of the library has one in this group of screens.
# Sm TGR block: inhibitors of Schistosoma mansoni thioredoxin glutathione reductase. purified TGR, DTNB reduction, TNB absorbance 405 nm. AID 485364. 360,000 tested, 3% active. Potency, µM (titrated, usually from 114 µM), for the others: at the highest dose activity change, negative = inhibition, most hits filed as inhibitors. Q962Y6; also: % is scaled to controls: 0 for no effect and ±100 for the full control effect; nearly all actives have a fitted effect of over 60% in size
#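 First, TGR (20 nM dispensed) and NADPH were mixed with compound. Second, a 15 min room-temperature incubation followed. Third, further NADPH and then DTNB were added to start the reaction. Finally, TNB absorbance was monitored kinetically.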
# RE007 growth inh: less growth of the S. pombe RE007 Vpr strain | Potency, µM (series often up to 92.2 µM), inactives show at the top dose activity change, negative = less growth, most hits filed as inhibitors | 360,000 tested, 0.21% active | S. pombe RE007 Vpr strain, BacTiter-Glo ATP luminescence, 24 h; active = well fitted falling curve with a large enough effect; inconclusive = small, poorly fitted or top-dose-only effect; inactive = no such curve, though single readings can be large or run the other way; also: % is scaled to controls: 0 for no effect and ±100 for the full control effect; nearly all actives have a fitted effect of over 50% in size
#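 Fission yeast RE007 carrying one integrated HIV-1 vpr copy, seeded at OD 0.01 in PMG+AL medium with 23 nL pinned compound. Grown 24 h at 30 degrees; viability read by BacTiter-Glo luminescence after 5 min.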
# NS1 inh: influenza NS1 inhibition | Potency, µM (titrated, usually from 46.1 µM), inactives show top-dose activity, positive = more growth | 270,000 tested, 0.4% active | AID 2326; calls by dose curve; also: actives are rising curves; nearly all actives have a fitted effect of over 50% in size
#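 Compounds were scored for reversing the slow growth caused by influenza A NS1 in S. cerevisiae, measured by optical density at 600 nm. Assay medium contained 2% galactose at pH 6.0; NS1-free yeast of the same strain were the positive control.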
# Tb PYK inh: T. brucei pyruvate kinase inhibition; Potency, µM (titrated, usually from 76.8 µM), for inactives: at the top dose activity, negative = inhibition, actives largely listed as inhibitors; Q57TT1; 410,000 tested, 0.12% active; TbPYK enzyme, Kinase-Glo Plus ATP luminescence, 45 min; also: % is scaled to controls: 0 for no effect and ±100 for the full control effect; nearly all actives have a fitted effect of over 50% in size
#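 Glycolytic pyruvate kinase of T. brucei was incubated with substrate, test compound and 130 uM ADP for 45 minutes at room temperature. Luminescent Kinase-Glo Plus signal was measured after 10 minutes.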
# LmPK inhibitor: inhibitors of Leishmania mexicana pyruvate kinase; Q27686; purified LmPK, Kinase-Glo ATP luminescence, 1 h; Potency, µM (titrated, usually from 57.5 µM), without a hit: at the highest dose activity change, negative = inhibition, most hits filed as inhibitors; 290,000 tested, 0.37% active; also: % is scaled to controls: 0 for no effect and ±100 for the full control effect
# Target sequence (Q27686 whole entry, looked up): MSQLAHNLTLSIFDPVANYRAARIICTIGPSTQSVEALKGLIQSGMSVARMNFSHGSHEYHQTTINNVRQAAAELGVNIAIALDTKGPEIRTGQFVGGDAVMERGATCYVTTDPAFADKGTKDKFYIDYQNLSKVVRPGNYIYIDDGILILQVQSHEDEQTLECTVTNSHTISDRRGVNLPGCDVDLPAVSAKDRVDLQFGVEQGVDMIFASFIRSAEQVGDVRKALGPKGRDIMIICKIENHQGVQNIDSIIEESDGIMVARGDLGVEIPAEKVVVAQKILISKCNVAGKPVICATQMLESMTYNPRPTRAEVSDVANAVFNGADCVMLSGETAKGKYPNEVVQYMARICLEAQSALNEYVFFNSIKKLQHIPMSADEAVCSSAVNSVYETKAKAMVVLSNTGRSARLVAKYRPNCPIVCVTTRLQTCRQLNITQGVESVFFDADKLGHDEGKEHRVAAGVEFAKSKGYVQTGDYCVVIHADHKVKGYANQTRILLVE
#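 Pyruvate kinase activity monitored as ATP production (luciferase luminescence). Conditions: 0.1 nM enzyme, 0.5 mM PEP, 0.1 mM ADP, 1 h, RT; normalized against uninhibited and no-enzyme wells.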
# SARS PLP yeast: inhibitors of SARS-CoV papain-like protease in yeast | 330,000 tested, 0.19% active | Potency, µM (titrated, usually from 32.9 µM), inactives show top-dose activity, positive = growth rescue, usual class: activators | S. cerevisiae expressing SARS-CoV PLpro, growth rescue; calls by dose curve; also: 0% is about no effect; nearly all actives have a fitted effect of over 55% in size
# Numbers without * were called inactive; u = inconclusive; x = no result shown; ! = repeats disagree; [ ] = dose if it differs, or a comment. Unless noted, calls follow the shape of the dose curve; as a rule, active = well fitted curve in the direction sought with a large enough effect; inconclusive = small, poorly fitted or top-dose-only effect, or another doubt; inactive = no such curve, though single readings can be large; an effect the other way counts as inactive or inconclusive. Potency is read from the fitted curve at half-maximal effect.
SMILES,Sm TGR block,RE007 growth inh,NS1 inh,Tb PYK inh,LmPK inhibitor,SARS PLP yeast
Oc1ccc(CNCc2ccccc2)c2cccnc12,x,x,0.0%,x,x,x
CCc1ccc(S(=O)(=O)c2nnn3c2nc(NCCc2ccccc2)c2sccc23)cc1,9.0%,x,x,-7.7%,x,x
CCn1c(SCC(=O)c2ccc3ccccc3c2)nnc1-c1ccco1,31.6µM*,12.7%[3.69 µM],-14.7%,x,6.0%,-5.7%
O=C(NC(=S)Nc1ccc(S(=O)(=O)NC2CCCCC2)cc1)c1cccs1,50.1µM*,-0.1%,13.5%,-2.7%,8.6%,u
Cc1oc(-c2cccc(Cl)c2)nc1CS(=O)(=O)CC(=O)NC1CC1,39.8µM*,10.3%,-15.8%,5.7%,-4.5%,-2.8%
COc1cccc(-c2nnc(SCC(=O)NCc3ccc4c(c3)OCO4)n2Cc2ccco2)c1,44.7µM*,-1.7%,-0.5%,u,14.2%,5.9%
O=C(CSc1nnnn1C1CCCCC1)NCc1ccco1,28.2µM*,-13.3%,1.2%,3.0%,8.1%,1.4%
O=[N+]([O-])c1ccc(-[n+]2ccc3ccccc3c2)c([N+](=O)[O-])c1,1.78µM*,-16.4%,x,-5.4%,x,5.5%
CN(C)c1ccc(C(=O)c2ccc(O)cc2O)cc1,-17.6%,-29.0%,24.5%,7.8%,-19.7%,-34.3%
COc1cccc(-n2cnnc2SC(C)C(=O)NC2CCCC2)c1 (stereo not drawn),50.1µM*,1.1%,x,-13.5%,x,6.2%
Cc1ccc(S(=O)(=O)/C(=C/Cl)NC(=O)c2ccccc2)cc1,39.8µM*,0.0%,6.0%,-16.6%,-9.3%,-3.4%
Oc1ccc2c3c1O[C@H]1c4[nH]c5ccccc5c4C[C@@]4(O)[C@@H](C2)N(CC2CC2)CC[C@]314,44.7µM*,-11.1%[18.4 µM],x,-1.2%,x,x
CN(c1ccccc1C(=O)Nc1ccccc1C(=O)NCc1ccco1)S(C)(=O)=O,u,22.0%,-8.0%,-6.6%,-1.5%,1.9%
COc1cccc(CNC(=O)CCS(=O)(=O)c2cccc3nsnc23)c1,-7.4%,17.0%,2.0%,-11.3%,-0.7%,-4.9%
COC(=O)c1ccccc1NC(=O)c1noc2c1CSc1ccccc1-2,3.55µM*,x,x,-3.4%,x,x
CC1=CC(=O)C(Sc2ccc(C)cc2)=CC1=O,x,22.4µM*,x,7.08µM*,x,x
O=C1/C(=C/c2ccncc2)SC(=S)N1N1CCOCC1,0.891µM*,6.8%,-0.2%,-14.6%,3.9%,-0.1%
CCn1c(SCC(=O)NNC(=O)c2ccccc2)nnc1-c1ccco1,-3.4%,-1.0%,x,-6.6%,-1.5%,4.0%
CC(C)C[C@@H](CN(C)N=O)N(C[C@H](Cc1ccccc1)N(CCc1ccccc1)N=O)N=O,39.8µM*,2.0%,17.2%,1.3%,0.8%,-0.5%
Cc1nc(-c2ccc(S(=O)(=O)Nc3cc(Cl)ccc3C)cc2)co1,15.8%,x,x,2.6%,x,x
O=C(O)c1ccc2c(c1)C(=O)N([C@@H](Cc1ccc(O)cc1)C(=O)O)C2=O,4.1%,x,x,x,x,0.4%
N#CCCN(C(=O)COC(=O)CCC(=O)c1ccc(F)cc1)c1ccccc1,39.8µM*,22.8%,x,0.0%,x,-0.3%
O=C1CC(N2CCN(Cc3ccccc3)CC2)C(=O)N1c1ccc2c(c1)OCCO2 (stereo not drawn),56.2µM*,6.4%,-3.6%,3.1%,-11.3%,-3.0%
Cc1ccc(C)n1-c1ccc(N2CCOCC2)cc1,24.2%,-11.8%,u,-6.6%,5.0%,0.2%
COc1ccc(-n2c(=O)c(-c3cccs3)nc3cnc(N4CCNCC4)nc32)cc1,x,x,x,0.0%,x,x
SMILES,Sm TGR block,RE007 growth inh,NS1 inh,Tb PYK inh,LmPK inhibitor,SARS PLP yeast
COc1ccc(OC)c2c1C(=O)C(Cl)=C(Cl)C2=O,u,u,-83.2%,2.82µM*,-21.4%,-4.9%
Cc1ccc(CN2CCN(C(=O)C3CCCO3)CC2)cc1 (stereo not drawn),-13.6%,4.8%,-15.4%,2.3%,-3.6%,2.3%
COc1ccc(-c2ccc(CCC(=O)O)n2CC(=O)Nc2cccc(Cl)c2C)cc1,-29.7%,x,x,2.8%,x,x
CCN(C(=O)c1cc2c(=O)oc3ccccc3c2s1)c1ccc(C)c(C)c1,-5.3%,x,x,-1.0%,x,x
O=C(NC1CCCC1)c1ccc(CS(=O)Cc2ccc(Cl)cc2)o1 (stereo not drawn),u,2.0%,2.5%,-0.2%,-3.5%,6.7%
Cc1cc(-c2n[nH]c(=S)n2-c2ccccc2C)cs1,-0.4%,0.4%,12.4%,u,10µM*,17.6%
